Screening results from PubChem BioAssay.
In the library only some 6.1% were active in any assay of this set; here they are far more common.
D3 antag – D3 dopamine receptor (human) antagonism; P35462; D3R cells, DiscoveRx beta-arrestin luminescence, antagonist mode; stronger effect = lower value; max response, negative = inhibition, %; 2.5% of 360,000 active; in the data active means max response below about -50%; inconclusive means no clear call, values can overlap the other calls; further: on the % scale 0 is the no-effect control and ±100 the full control effect
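Cells expressing the human receptor were seeded at 1500 cells/well, incubated overnight at 37 degrees C in 5% CO2, then exposed to library compounds with dopamine controls for 90 minutes at 37 degrees C before luminescent detection.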
D3 ag – agonists of human D3 dopamine receptor; max activation, %; 0.58% of 410,000 active; AID 652048; P35462; D3R DiscoveRx beta-arrestin cells, luminescence, 90 min; in the data active means max activation above about 30%; further: 0% is about no effect
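Agonist mode: compounds and dopamine controls were applied to plated cells for 90 min at 37 degrees C after an overnight attachment at 1500 cells/well. Luminescent read-out followed 30 - 60 minutes at room temperature with DiscoveRx detection reagent.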
D1 ag – human D1 receptor agonism | P21728 | HEK293 T-REx D1 cells, calcium flux, agonist mode | activation, % at 2 µM | 1% of 360,000 active; in the data active means activation above about 30%; further: 0% is about no effect
Target sequence (P21728 whole entry, looked up): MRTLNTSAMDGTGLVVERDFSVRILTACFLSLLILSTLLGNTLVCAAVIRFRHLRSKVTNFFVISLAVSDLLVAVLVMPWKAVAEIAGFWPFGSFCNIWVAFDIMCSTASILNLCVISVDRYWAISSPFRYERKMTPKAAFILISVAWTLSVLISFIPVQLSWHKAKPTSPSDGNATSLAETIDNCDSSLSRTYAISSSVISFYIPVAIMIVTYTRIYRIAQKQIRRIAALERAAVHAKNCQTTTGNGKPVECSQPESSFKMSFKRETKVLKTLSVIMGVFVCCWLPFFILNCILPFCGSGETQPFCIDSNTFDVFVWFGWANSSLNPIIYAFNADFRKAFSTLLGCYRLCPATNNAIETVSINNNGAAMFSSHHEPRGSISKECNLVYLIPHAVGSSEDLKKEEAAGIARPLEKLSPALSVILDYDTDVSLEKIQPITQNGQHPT
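Agonism was scored from calcium flux recorded over 180 s (1 read/s) after pintool compound addition, following a 10-cycle baseline. Cells were inducible force-coupled HEK293 TREx D1, plated overnight at 30 C and loaded with no-wash calcium dye.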
D1 potentiator – human D1 dopamine receptor positive modulation | potentiation, % at 10 µM | HEK293 TREx D1 cells, calcium flux, dopamine EC20 potentiation | 0.036% of 360,000 active | AID 504651 | P21728; in the data active means potentiation above about 30%; further: 0% is about no effect
D1 antagonist – antagonists of human D1 dopamine receptor; activity change, negative = inhibition, % at 10 µM; HEK293 TREx D1 cells, calcium flux, dopamine EC80; stronger effect = lower value; 3.2% of 360,000 active; AID 504652; in the data active means activity change below about -30%; further: on the % scale 0 is the no-effect control and ±100 the full control effect
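Cells carrying a force-coupled, tetracycline-inducible human D1 receptor report calcium flux. Each well gets a 10 s baseline, compound with 180 s monitoring, then an EC80 dopamine stimulus with a second 180 s kinetic read.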
Starred values were filed as active, the others as inactive; ? = inconclusive; nt = no result shown; ! = not confirmed by another sample.

SMILES	D3 antag	D3 ag	D1 ag	D1 potentiator	D1 antagonist
CCOc1ccccc1C1Nc2ccccc2-c2nnc(SCc3ccccc3)nc2O1 (centres undefined)	nt	8	3	-1	0
COC(=O)C1CCCCN1C(=O)c1cc(COc2cccc3cccnc23)on1 (centres undefined)	-20	-6	1	1	-2
C/C(=N\NC(=O)c1cccc(N/N=C(\C)c2cc(O)ccc2O)c1)c1cc(O)ccc1O	8	4	11	-2	1
CC(=O)Nc1cccc(-c2nc3ccccc3o2)c1	9	1	4	2	25
Cc1cc(F)ccc1S(=O)(=O)N1CCCOC1CNC(=O)C(=O)NCCc1ccco1 (centres undefined)	-10	-3	nt	nt	nt
CC(C)c1ccc(NC(=O)CN(C)C2=NS(=O)(=O)c3ccccc32)cc1	16	2	nt	nt	nt
CSCCC(C(=O)Nc1c(C)cccc1C)n1c(-c2ccc(C(F)(F)F)cc2)nc2ccccc21 (centres undefined)	-7	-9	nt	nt	nt
c1ccc2[nH]ccc2c1	nt	50*	nt	nt	nt
COC(=O)C1CCN(Cc2cc(=O)oc3cc(OC)ccc23)CC1	-16	34*	3	-8	-5
Cn1c(SCc2nc3ccccc3c(=O)[nH]2)nc2ccccc21	-17	-2	1	9	-3
COc1ccccc1CCn1cnc(C)c1CC(C)C	-78*	-18	nt	nt	nt
CC(C)C[C@H]1CNC(=O)C(=O)N1CC1CCN(CC2CCC(C(C)(C)C)CC2)CC1 (some centres undefined)	-57*	-35	nt	nt	nt
CCOC(=O)c1c(C)[nH]c(C)c1C(=O)COC(=O)c1cccc(S(=O)(=O)N(CC)CC)c1	9	3	25	-4	-49*
CC(C)N1CCc2c(sc(NC(=O)c3cc(-c4cccs4)nc4ccccc34)c2C(N)=O)C1	23	2	83*	-4	0
O=C(O/N=C1/CCCc2occc21)c1ccccc1	-4	0	1	-3	17
CCn1c(CNc2ccc(F)cc2)nnc1SCC(=O)N1CCCc2ccccc21	-19	-3	2	1	-31*
O=[S+]([O-])(c1ccc2c(c1)OCCO2)N1CCN([S+](=O)([O-])c2ccc(F)cc2Br)CC1	nt	nt	7	-2	-8
CCN(CC)S(=O)(=O)c1ccc(C)c(NC(=O)CNCc2ccccc2OC)c1	-24	33*	8	-3	-7
CC(C)C(c1nnnn1C1CCCCC1)N1CCc2ccccc21 (centres undefined)	0	4	0	2	6
CC1=C(C)CS(=O)N(S(=O)(=O)c2ccc(Cl)cc2)C1 (centres undefined)	-88*	-3	4	-1	11
CCOc1ccc(CN(C)C(=O)CCc2ccc(S(=O)(=O)N3CCCCCC3)cc2)cc1	-4	-1	17	-1	45
CC(C)Oc1ccc(CCC(=O)N/N=C/c2ccc3c(c2)OCO3)cc1	16	6	6	-1	1
O=C(Nc1cccc(F)c1)Nc1ccc2c(c1)CCC2	7	-1	20	-10	-84*
O=C(O)c1ccc(-n2c(-c3cc(C4CC4)[nH]n3)n[nH]c2=S)cc1	?	-21	2	-3	2
O=C(O)c1ccc(Cn2nnc3sc4c(c3c2=O)CCCC4)cc1	-8	-2	2	1	-30*
SMILES	D3 antag	D3 ag	D1 ag	D1 potentiator	D1 antagonist
CCOc1cc(/C=N/NC(=O)C(N)=O)cc(Br)c1O	3	-4	2	-1	-8
CCn1c(N2CCN(C(=S)NC)CC2)nc2ccccc21	-13	-12	2	-9	-32*
Cc1ccc(N2CC(NC(=O)C(=O)c3c[nH]c4ccccc34)CC2=O)cc1 (centres undefined)	nt	6	4	-2	nt
CCC(=O)N1Cc2cc(C(=O)Nc3nccs3)nc(-c3cccc(-c4ccccc4OC)c3)c2[C@H]1CCO	7	61*	nt	nt	nt
CCc1ccc(NC(=O)c2nc(S(=O)(=O)Cc3ccccc3)ncc2Cl)cc1	nt	nt	4	-13	-64*
CN(c1cccc(NS(=O)(=O)c2ccccc2)c1)S(C)(=O)=O	11	0	3	-5	-37*
Cc1cc2c(c(=O)o1)C1O[C@](c3ccsc3)(Cc3ccccc31)O2	nt	nt	1	2	-9
COc1ccccc1CNC(=O)C(CC(C)C)NS(=O)(=O)c1ccc2c(c1)oc(=O)n2C (centres undefined)	26	-16	1	3	-32*!
O=C(NCCCN1CCOCC1)c1ccccc1N1C(=O)[C@@H]2Cc3c([nH]c4ccccc34)C(c3cccc(Cl)c3)N2C1=O (some centres undefined)	-8	-1	10	-9	-46*
CC(=O)N1N=C(c2cccc([N+](=O)[O-])c2)OC1(C)c1cccs1 (centres undefined)	10	-5	4	-8	1
O=[N+]([O-])c1cc([N+](=O)[O-])c(Oc2cccc3c2CCCC3)cc1NN1CCCCC1	-17	-6	nt	nt	nt
Cc1cc(N2C(=O)Cc3ccccc3C2=O)ccc1C(C)C	7	10	-1	-4	-12
CCc1ccc(NC(=O)C(=O)NNC(=O)COc2cccc(OC)c2)cc1	0	-6	5	-3	5
O=C(C1CCCO1)N1N=C(c2ccc(Br)cc2)CC1c1ccco1 (centres undefined)	3	2	2	-4	-71*
CCN1CCN(C(=S)NC(=O)c2cccc(Br)c2)CC1	-27	-28	nt	nt	nt
CCN(CC)c1ccc(NC(=O)C2COc3ccc(OC)cc3C2)c(C)c1 (centres undefined)	nt	-20	5	-1	-7
C=CCCC1CN(CCCC)S(=O)(=O)c2c(F)cccc2O1 (centres undefined)	23	35*	nt	nt	nt
Cc1ccc(-c2cn3nc(N4CCCC(C(=O)NCc5ccc(F)cc5)C4)sc3n2)cc1 (centres undefined)	nt	-10	0	-4	-2
COc1ccc(-n2c(=O)c3c(c4cc(OC)ccc4n3C)n(Cc3cc(C)ccc3C)c2=O)cc1	nt	-22	-1	-3	-74*
COc1cc2c(cc1OC)CN(CCOc1ccc(Br)cc1)CC2	-100*	-2	4	-8	-9
CCN(CC)CCCNC(=O)c1sc2nc(-c3ccc(F)cc3)cn2c1C	-62*	-51	1	-1	0
Cc1ccc(N2CCN(CCCN3C(=O)C4CCCN4C3=O)CC2)cc1 (centres undefined)	-27	-15	4	-6	-17
COc1ccccc1NC(=O)CSCc1cc(=O)c2cccc(Cl)c2[nH]1	nt	7	1	-1	-48*
O=C1/C(=N\S(=O)(=O)c2cccs2)C([n+]2ccccc2)=C([O-])c2ccccc21	-17	-10	0	6	-8
Cc1ccc(CNC(=O)c2cccc3c2C(=O)c2ccc(N4CCOCC4)cc2S3(=O)=O)cc1	28	26	49*	-3	nt
COc1ccc(C(=O)N2CCCC(c3cc(C(=O)NCc4cccnc4)no3)C2)cc1 (centres undefined)	0	-6	nt	nt	nt
